From PubChem BioAssay AID1159580 (chemical genetic matrix, 2015)
Where “and” joins values, the source holds several entries; their conditions need not be identical. Equal values may be shown once. The whole screen tested about 5,500 compounds, of which about 2,000 (36%) were called active. Not shown: some 18% with an inconclusive outcome. No stated cut-off is given here; in the data, active means normalized growth mostly below about 0.91 (no sharp cut-off); inconclusive means no clear call, values can overlap the other calls; inactive means mostly above about 0.92. This is one part of the list.

Assay: chemical genetic growth profiling, strain panel (AID 1159580);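 further: tested at 20 µM; growth read once vehicle control cultures reached saturation at 30 °C; 1 = growth at the plate median or of vehicle wells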
Settings: S. cerevisiae deletion strains, growth OD

Measured: normalized growth

COc1cc2c(cc1OC)-c1cc3ccc(OC)c(OC)c3c[n+]1CC2
inactive: locus YAL013W, strain DEP1, stronger effect = lower value 0.993 | locus YAL021C, strain ccr4, stronger effect = lower value 0.988 | locus YAL026C, strain drs2, stronger effect = lower value 0.987 | locus YAL030W, strain snc1, stronger effect = lower value 0.988 | locus YBL061C, strain skt5, stronger effect = lower value 0.988 | locus YBR009C, strain hhf1, stronger effect = lower value 0.984 | locus YBR021W, strain FUR4, stronger effect = lower value 0.977 and 1.02 | locus YBR023C, strain chs3, stronger effect = lower value 0.983 | locus YBR171W, strain sec66, stronger effect = lower value 0.971 | locus YBR229C, strain ROT2, stronger effect = lower value 0.979 and 1 | locus YBR231C, strain swc5, stronger effect = lower value 0.981 | locus YBR279W, strain paf1, stronger effect = lower value 0.979 | locus YCL011C, strain gbp2, stronger effect = lower value 0.991 | locus YCL016C, strain dcc1, stronger effect = lower value 0.978 | locus YCL029C, strain bik1, stronger effect = lower value 0.991 and 1.01 | locus YCL061C, strain MRC1, stronger effect = lower value 0.989 | locus YCL069W, strain vba3, stronger effect = lower value 0.988 | locus YCR088W, strain abp1, stronger effect = lower value 0.98 | locus YDL005C, strain med2, stronger effect = lower value 0.975 | locus YDL035C, strain GPR1, stronger effect = lower value 1.1 and 0.985 | locus YDL040C, strain nat1, stronger effect = lower value 0.988 | locus YDL074C, strain BRE1, stronger effect = lower value 1.05 and 1.02 | locus YDL101C, strain DUN1, stronger effect = lower value 0.982 and 1.03 | locus YDL134C, strain PPH21, stronger effect = lower value 0.989 and 0.983 | locus YDL185W, strain tfp1, stronger effect = lower value 0.988 and 1.03 | locus YDL192W, strain arf1, stronger effect = lower value 0.991 and 1.01 | locus YDR001C, strain nth1, stronger effect = lower value 0.982 | locus YDR069C, strain doa4, stronger effect = lower value 0.976 | locus YDR101C, strain arx1, stronger effect = lower value 0.985 and 1.02 | locus YDR137W, strain rgp1, stronger effect = lower value 0.97 | locus YDR150W, strain NUM1, stronger effect = lower value 0.992 and 1.01 | locus YDR159W, strain sac3, stronger effect = lower value 0.999 | locus YDR162C, strain NBP2, stronger effect = lower value 1.01 and 1 | locus YDR195W, strain ref2 0.921 | locus YDR297W, strain sur2, stronger effect = lower value 0.984 | locus YDR318W, strain mcm21, stronger effect = lower value 0.987 and 1.01 | locus YDR334W, strain swr1, stronger effect = lower value 0.986 | locus YDR335W, strain msn5, stronger effect = lower value 0.99 | locus YDR388W, stronger effect = lower value 0.99 and 1.02 | locus YDR392W, strain spt3, stronger effect = lower value 1.01 | locus YDR502C, strain sam2, stronger effect = lower value 0.985 and 1.01 | locus YEL003W, strain gim4, stronger effect = lower value 0.99 | locus YEL037C, strain rad23, stronger effect = lower value 0.987 | locus YEL061C, strain CIN8 (second series), stronger effect = lower value 0.967 | locus YEL061C, strain CIN8, stronger effect = lower value 0.99 and 1.01 | locus YER015W, strain faa2, stronger effect = lower value 0.989 | locus YER016W, strain bim1, stronger effect = lower value 0.987 | locus YER110C, stronger effect = lower value 0.983 and 1.02 | locus YER111C, strain swi4, stronger effect = lower value 0.97 | locus YER155C, strain BEM2 (second series), stronger effect = lower value 0.909 | locus YER155C, strain BEM2, stronger effect = lower value 0.994 and 1.01 | locus YER167W, strain BCK2, stronger effect = lower value 0.977 and 0.997 | locus YFR010W, strain ubp6, stronger effect = lower value 0.969 | locus YGL078C, strain dbp3, stronger effect = lower value 0.991 and 1.01 | locus YGL086W, strain mad1, stronger effect = lower value 0.952 and 0.998 | locus YGL167C, strain pmr1, stronger effect = lower value 0.981 | locus YGL173C, strain kem1, stronger effect = lower value 0.98 | locus YGL227W, strain vid30, stronger effect = lower value 0.974 | locus YGL240W, strain doc1, stronger effect = lower value 0.969 | locus YGL248W, strain PDE1, stronger effect = lower value 0.983 and 1.02 | locus YGL253W, strain hxk2, stronger effect = lower value 0.996 | locus YGR078C, strain PAC10, stronger effect = lower value 1.01 | locus YGR135W, strain pre9, stronger effect = lower value 1 and 1.01 | locus YGR229C, strain SMI1, stronger effect = lower value 1.02 | locus YGR252W, strain gcn5, stronger effect = lower value 0.952 and 1.02 | locus YHR013C, strain ard1, stronger effect = lower value 0.966 | locus YHR027C, strain rpn1, stronger effect = lower value 0.975 | locus YHR030C, strain SLT2, stronger effect = lower value 0.989 and 1.04 and 1 | locus YHR079C, strain IRE1 (second series), stronger effect = lower value 0.991 and 1.02 | locus YHR079C, strain IRE1, stronger effect = lower value 1.03 | locus YHR094C, strain hxt1, stronger effect = lower value 0.991 and 1.02 | locus YHR129C, strain ARP1, stronger effect = lower value 0.987 and 1.01 | locus YHR142W, strain chs7, stronger effect = lower value 1.02 | locus YHR200W, strain rpn10, stronger effect = lower value 0.987 and 1 | locus YIL066C, strain RNR3, stronger effect = lower value 0.973 and 0.985 | locus YIL073C, strain SPO22, stronger effect = lower value 0.95 and 1.04 | locus YIL125W, strain kgd1, stronger effect = lower value 0.996 and 1.01 | locus YIR030C, strain dcg1, stronger effect = lower value 0.989 and 1.01 | locus YJL092W, strain hpr5, stronger effect = lower value 0.979 | locus YJL095W, strain BCK1 (second series), stronger effect = lower value 0.973 | locus YJL095W, strain BCK1, stronger effect = lower value 1 and 1.02 and 1.05 | locus YJL115W, strain asf1, stronger effect = lower value 0.975 | locus YJL129C, strain trk1, stronger effect = lower value 0.96 | locus YJL134W, strain LCB3, stronger effect = lower value 0.97 and 1 | locus YJL154C, strain vps35, stronger effect = lower value 0.98 | locus YJL164C, strain tpk1, stronger effect = lower value 0.98 | locus YJL166W, strain qcr8, stronger effect = lower value 0.974 | locus YJL168C, strain set2, stronger effect = lower value 0.989 and 1.02 | locus YJL187C, strain SWE1 (second series), stronger effect = lower value 0.997 and 1.05 | locus YJR043C, strain POL32, stronger effect = lower value 0.998 and 0.991 | locus YJR066W, strain TOR1, stronger effect = lower value 0.965
